Out of some 340,000 compounds screened, about 1,000 (0.29%) were called active. Cut-off read from the data, not from the text of the source: inconclusive = inhibition above about 27% without an active follow-up result; inactive = below that. The list is a sample of the results. Entries with a potency or affinity are not part of this list.
assay: H1N1 influenza NS1A inhibitors, functional cell based assay (AID 504329); conditions: percent inhibition, at 12.5 µM, hits give high values

Structure (SMILES) | inhibition
CCN(CC)c1ccc(NC(=O)COC(=O)c2ccc3ccccc3n2)cc1 | 17.3% (inactive)
COc1ccc(NC(=O)COC(=O)c2ccc3ccccc3n2)cc1 | -0.01% (inactive)
O=C(Nc1ccn(CCCNCc2ccccc2)c(=O)n1)OCc1ccccc1 | -1.35% (inactive)
CCN(CC)c1ccc(CN2CC=C(c3ccc(F)cc3)CC2)cc1 | 23.1% (inactive)
COc1cc(CN2CC=C(c3ccc(F)cc3)CC2)cc(OC)c1 | -3.66% (inactive)
N[C@@H](Cc1ccc(O)cc1)c1nnc([C@H](CO)NC(=O)C2CCNCC2)o1 | -21.5% (inactive)
COc1ccccc1C=NNC(=O)c1ccccc1OCCOc1ccccc1 | -1.44% (inactive)
COc1ccc(CCc2nnc(N)s2)cc1OC | -1.61% (inactive)
CCOC(=O)c1cc(-c2ccc(Cl)s2)[nH]n1 | 0.06% (inactive)
CCN(CC)c1ccc(/C=C2/C(=O)NC(=O)N(Cc3ccco3)C2=O)cc1 | 7.25% (inactive)
O=C1NC(=O)N(Cc2ccco2)C(=O)/C1=C/C=C/c1ccco1 | -3.06% (inactive)
NC(=O)C1CCN(/C=C2\C(=O)NC(=O)N(Cc3ccco3)C2=O)CC1 | -5.38% (inactive)
Cn1cccc1/C=C1\C(=O)NC(=O)N(Cc2ccco2)C1=O | 3.7% (inactive)
COC(=O)c1ccc(NC(=O)CNS(=O)(=O)c2cccs2)cc1 | 1.39% (inactive)
COc1cc(NC(=O)c2ccccn2)cc(OC)c1OC | -8.83% (inactive)
COc1ccc(C(=O)N/N=C(\C)CC(=O)Nc2ccccn2)cc1OC | 1.35% (inactive)
COc1cc(C(=O)N/N=C(\c2ccccc2)c2ccccn2)cc(OC)c1OC | 8.37% (inactive)
COc1ccc(C(=O)N/N=C/c2ccccn2)cc1OC | 0.68% (inactive)
COc1ccc(NC(=S)N2CCN(Cc3ccccc3)CC2)c(OC)c1 | -3.28% (inactive)
Fc1cccc(-c2oncc2-c2nnnn2-c2ccc(Cl)cc2)c1 | 12.9% (inactive)
CCOC(=O)c1ccc(NC(=O)CCNS(=O)(=O)c2cc(Br)cnc2N)cc1 | 1.26% (inactive)
CN1CCN(C2=C(Cl)C(=O)c3ccccc3C2=O)CC1 | -8.61% (inactive)
O=C1C(Cl)=C(N2CCC(C(=O)O)CC2)C(=O)c2ccccc21 | 0.19% (inactive)
C[C@H](CO)N1C[C@H](C)[C@H](CN(C)Cc2ccccc2)Oc2c(NC(=O)Nc3ccc(F)cc3)cccc2C1=O | -3.95% (inactive)
Cc1ccc(C(=O)OCC(=O)c2ccc(Cl)s2)s1 | 1.17% (inactive)

Structure (SMILES) | inhibition
CC1(C)CC(NC(=O)C23CCC(C)(C2Br)C3(C)C)CC(C)(C)N1 (stereo not drawn) | -5.71% (inactive)
CCN1C(=O)/C(=C/C=C2/Sc3ccc4ccccc4c3N2CCO)SC1=S | -5.98% (inactive)
CCN1C(c2ccccc2)=C(c2ccccc2)S/C1=C\C=C1/SC(=S)N(C)C1=O | 15.8% (inactive)
CCCCCC/C=C/c1ccc(OC)c([C@H]2[C@H]3C=CC[C@@H](C)[C@@H]3C(=O)N2Cc2ccccc2)c1 | 6.03% (inactive)
CCN1/C(=C/c2ccc3cc(C)ccc3[n+]2CC)Sc2cc(C)ccc21 | 19.4% (inactive)
CCN1/C(=C\c2ccc3ccccc3[n+]2CC)Sc2cc(C)ccc21 | 11.8% (inactive)
Cc1cc(C)nc(NS(=O)(=O)c2ccc(NS(=O)(=O)c3ccc(C#N)cc3)cc2)n1 | -5.4% (inactive)
COC(=O)CNC(=O)CN(c1ccc(OC)cc1OC)S(=O)(=O)c1ccccc1 | -1.66% (inactive)
Cc1cccc(NC(=O)Cn2c(O)c(N=NC(=O)c3ccncc3)c3ccccc32)c1 | -15.6% (inactive)
O=C1NC(c2cccs2)Nc2sc3c(c21)CCCC3 (stereo not drawn) | 3.69% (inactive)
O=C1NC(c2ccncc2)Nc2sc3c(c21)CCCC3 (stereo not drawn) | 2.95% (inactive)
CN1CCc2c(sc3c2C(=O)NC(c2cccs2)N3)C1 (stereo not drawn) | 1.19% (inactive)
CN1CCc2c(sc3c2C(=O)NC(c2ccccc2)N3)C1 (stereo not drawn) | -3.09% (inactive)
CCN1C(=O)/C(=C2\SC(N3CCCCC3)=NC2=O)c2ccccc21 | 14.1% (inactive)
CCCCN1C(=O)/C(=C2\SC(N3CCOCC3)=NC2=O)c2ccccc21 | 8.19% (inactive)
CN1C(=O)/C(=C2\SC(N3CCCCCC3)=NC2=O)c2ccccc21 | 20.3% (inactive)
CCN1C(=O)/C(=C2\SC(N3CCOCC3)=NC2=O)c2ccccc21 | 23.1% (inactive)
COC(=O)c1sccc1NC(=O)c1ccc(Br)o1 | 3.08% (inactive)
Cc1nc2ccccc2c(=O)n1NC(=O)c1cc(Br)ccc1Cl | 3.26% (inactive)
CCOC(=O)c1c(NC(=O)CNCCO)sc(C)c1C | -0.57% (inactive)
CN(CCCNC(=O)c1cc2c(=O)[nH]c3ccccc3c2n1C)Cc1ccccc1 | -0.58% (inactive)
CCN1CCN(C(=O)c2cc(-c3ccc(Cl)s3)nc3ccccc23)CC1 | -3.92% (inactive)
COc1cc(C(=O)OCC(=O)NC(=O)c2cccn2C)ccc1OC(F)F | 5.75% (inactive)
COc1ccc(Oc2ccccc2/C=N/O)cc1 | -9.31% (inactive)
COc1ccc2nc(-c3ccccn3)[nH]c2c1 | -6.69% (inactive)

Structure (SMILES) | inhibition
CC(C)(C)c1cc(=O)[nH]c(SCc2ccccc2)n1 | -17.8% (inactive)
Cn1nc(C(F)(F)F)c(CO)c1Sc1ccc(F)cc1 | 5.51% (inactive)
CC[n+]1c(SC)ccc2cc(OC)ccc21 | -5.15% (inactive)
CC[n+]1cc(C)ccc1/C=C/c1ccc(N(C)C)cc1 | -3.01% (inactive)
CC[n+]1c(/C=C/c2ccc(OC)c(OC)c2)ccc2ccccc21 | 3.91% (inactive)
CN(C)c1ccc(/C=C/c2ccc3ccccc3n2)cc1 | -37.5% (inactive)
CN(C)c1ccc(/C=C/c2nc3ccccc3c(=O)[nH]2)cc1 | -10.6% (inactive)
CC[n+]1c(/C=C/c2ccc(OC(C)=O)c(OC)c2)ccc2ccccc21 | 18.9% (inactive)
CN(CCCS(=O)(=O)[O-])c1ccc(/C=C/c2ccc3ccccc3[n+]2C)cc1 | -6.52% (inactive)
C[n+]1c(/C=C/c2ccc3c(c2)OCO3)ccc2ccccc21 | 8.1% (inactive)
O=C(Nc1nc2ccccc2[nH]1)NC1CCCCC1 | -9.13% (inactive)
O=C(N/C=N/OCc1ccc(Cl)cc1Cl)NOCc1c(Cl)cccc1Cl | -13.6% (inactive)
Cc1ccc(S(=O)(=O)NCC(c2ccc3c(c2)OCO3)N2CCN(c3ccccc3)CC2)cc1 (stereo not drawn) | -19.9% (inactive)
Cc1[nH]c(C)c(S(=O)(=O)NCc2ccccc2Cl)c1C(=O)N1CCCC1 | 9.96% (inactive)
c1csc(C(c2nnnn2C2CCCC2)N2CCOCC2)c1 (stereo not drawn) | 5.59% (inactive)
O=C(CCNC(=O)c1ccccc1Cl)Nc1ccccc1N1CCCC1 | -8.83% (inactive)
O=C(NCCN1CCOCC1)c1noc2c1CCc1ccccc1-2 | 1.97% (inactive)
CCCCCN1C(=O)Cn2c(nc3ccccc3c2=O)C1C (stereo not drawn) | 4.12% (inactive)
Cc1noc(/C=C/N(C)C)c1S(=O)(=O)N1CCN(c2ccc(F)cc2)CC1 | 4.41% (inactive)
CC[n+]1ccccc1/C=C/c1ccc(N(C)C)cc1 | 8% (inactive)
CN(C)c1ccc(/C=C/c2cc[n+](C)c3ccccc23)cc1 | 58.9% (inactive)
COC(=O)c1ccc(CNC(=O)c2sccc2-c2ccccc2)cc1 | 4.96% (inactive)
COc1ccc2[nH]c3c(=O)n4c(nc3c2c1)SCC4 | -0.07% (inactive)
CCCCc1ccc(NS(=O)(=O)c2cccc(C(=O)N3CCNC(=O)C3)c2)cc1 | 0.4% (inactive)
Clc1ccc2c(NNc3ccccc3Cl)ccnc2c1 | 6.7% (inactive)

Structure (SMILES) | inhibition
Oc1ccc(Nc2ccnc3cc(Cl)ccc23)cc1 | 3.37% (inactive)
N/C(=N\N=C\c1ccc2c(c1)OCO2)SC1CC(=O)N(c2ccc(C(=O)O)cc2)C1=O (stereo not drawn) | 1.14% (inactive)
Fc1ccc(Nc2nc(N3CCOCC3)c3ccccc3n2)cc1 | 4.75% (inactive)
Cc1ccc(Nc2nc(N3CCOCC3)c3ccccc3n2)cc1 | 5.53% (inactive)
CCCOc1ccc(C(=O)NCCN2CCOCC2)cc1 | -8.97% (inactive)
O=C1C2C3CCCC3=C3CCCC3C2C(=O)N1c1ccc(F)cc1 (stereo not drawn) | -3.36% (inactive)
CCOc1ccc(NS(=O)(=O)c2ccc(-c3cnc(C4CC4)o3)cc2)cc1 | -5.05% (inactive)
CCSc1nnc(CNc2ccc(C)cc2)n1C | -3.37% (inactive)
Oc1ccc(/C=N/N(c2ccccc2)c2ccccc2)cc1O | 1.06% (inactive)
Oc1ccc(/C=N/N(Cc2ccccc2)c2ccccc2)c(O)c1O | 19.2% (inactive)
COc1ccc(CCC(=O)N(C)CC(=O)Nc2cc(C)ccc2C)cc1 | -11.1% (inactive)
CC(C)OC(=O)c1cc(NC(=O)C2C3C=CC(O3)C2C(=O)O)cc(C(=O)OC(C)C)c1 (stereo not drawn) | 6.16% (inactive)
O=C1[C@H]2[C@@H](C(=O)N1c1cccc3ccccc13)C1(C(=O)c3ccccc3C1=O)N1CCC[C@@H]21 | -0.49% (inactive)
COc1nc(C)nc(NC(=O)NS(=O)(=O)c2ccccc2Cl)n1 | -15.1% (inactive)
COc1cc(OC)nc(NC(=O)NS(=O)(=O)c2ccccc2Cl)n1 | -10.9% (inactive)
C/C(=N\NC(=O)c1ccccc1OCc1ccc(F)cc1)c1ccccn1 | -7.95% (inactive)
CCc1ccc(/C(C)=N/NC(=O)c2ccccn2)cc1 | -11.6% (inactive)
C/C(=N\NC(=O)c1cccc2ccccc12)c1cccs1 | -0.84% (inactive)
C/C(=N\NC(=O)c1cccc(Br)c1)c1cccnc1 | 0.75% (inactive)
C/C(=N\NC(=O)c1cccc2ccccc12)c1cccnc1 | -8.98% (inactive)
O=C(NCCNC(=O)c1ccccc1F)c1ccccn1 | -7.82% (inactive)
C/C(=N/NC(=O)c1ccccn1)c1ccc(O)cc1 | -1.61% (inactive)
C/C(=N\NC(=O)c1ccccc1)c1cccc(Br)c1 | 3.22% (inactive)

— PubChem BioAssay AID504329 (Southern Research Specialized Biocontainment Screening …, 2011)
